Measurements: PubChem BioAssay (NCI)
This is part of a sample that, as a whole, favours compounds with a hit. Of some 79,000 tested, about 15% had one in any assay. Calls of active or inactive are those of the source. Cut-off read from the data, not from the text of the source: active = growth inhibition above about 70%; inactive = the rest.

Legend:
[1] = NCI Yeast Anticancer Drug Screen. Data for the wt1 strain (AID 149);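 note: 0% = growth of vehicle-treated wt1 cultures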; conditions: S. cerevisiae wt1 strain (SPY 50644) growth inhibition, stronger effect = higher value
Outline: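 Measured: growth of wt1 yeast under compound versus vehicle treatment, reported as inhibition.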

[2] = NCI Yeast Anticancer Drug Screen. Data for the rad50EPP+ strain (AID 151);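 note: 0% = growth of vehicle-treated control cultures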; conditions: S. cerevisiae rad50 mutant strain, stronger effect = higher value
Outline: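 rad50EPP+ yeast treated with test compounds. Readout: growth vs vehicle control.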

[3] = NCI Yeast Anticancer Drug Screen. Data for the rad50 strain (AID 155);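 note: 0% = growth of vehicle-only cultures of the same strain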; conditions: S. cerevisiae rad50 strain growth inhibition, stronger effect = higher value
Outline: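 Growth of the mutant yeast was measured after compound exposure and referenced to vehicle-treated cultures.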

[4] = NCI Yeast Anticancer Drug Screen. Data for the mec2-1 strain (AID 157); conditions: S. cerevisiae mec2-1 strain, stronger effect = higher value
Outline: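 Growth inhibition is read against vehicle-treated controls after compound exposure of the mec2-1 yeast strain, which is defective in DNA damage repair or cell cycle control.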

[5] = NCI Yeast Anticancer Drug Screen. Data for the rad14 strain (AID 159);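 note: 0% = growth of vehicle-treated control cultures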; conditions: S. cerevisiae rad14 strain growth inhibition, stronger effect = higher value
Outline: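 Here, inhibition of yeast growth was measured after compound exposure, using a strain with a genetic defect in DNA damage repair and vehicle-treated cultures as the reference.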

[6] = NCI Yeast Anticancer Drug Screen. Data for the sgs1 mgt1 strain (AID 161);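 note: 0% = growth of cultures given vehicle only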; conditions: S. cerevisiae sgs1 mgt1 strain, stronger effect = higher value
Outline: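 Growth of a repair-deficient yeast mutant was monitored after compound treatment and expressed as inhibition relative to vehicle-treated cultures.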

[7] = NCI Yeast Anticancer Drug Screen. Data for the CLN2oe strain (AID 163);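 note: 0% = growth of vehicle-only control cultures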; conditions: S. cerevisiae CLN2oe strain, stronger effect = higher value
Outline: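 Compound-treated yeast; growth vs vehicle ctrl = % inhibition. Genetically altered strain (cell-cycle control).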

[8] = NCI Yeast Anticancer Drug Screen. Data for the cln2 rad14 strain (AID 165);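 note: 0% = growth equal to vehicle treated cultures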; conditions: S. cerevisiae cln2 rad14 strain, stronger effect = higher value
Outline: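 Growth inhibition, relative to vehicle-treated controls, is the read-out. The test organism is a yeast strain with defined genetic alterations, cln2 rad14.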

[9] = NCI Yeast Anticancer Drug Screen. Data for the bub3 strain (AID 167); conditions: S. cerevisiae bub3 mutant strain, stronger effect = higher value
Outline: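 Whole-cell yeast assay. The mutant strain was incubated with compounds, and growth inhibition was determined by comparison with vehicle-treated cells.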

[10] = NCI Yeast Anticancer Drug Screen. Data for the wt2 strain (AID 169);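 note: 0% = growth of vehicle-treated yeast cultures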; conditions: S. cerevisiae wt2 strain growth inhibition, stronger effect = higher value
Outline: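 Compound exposure of yeast; growth compared with vehicle controls; inhibition reported.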

[11] = NCI Yeast Anticancer Drug Screen. Data for the mlh1 strain (AID 171);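 note: 0% = growth of vehicle-treated control cultures of the same strain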; conditions: S. cerevisiae mlh1 strain growth inhibition, stronger effect = higher value
Outline: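 Compounds are applied to a genetically altered yeast strain, and its growth is compared with that of vehicle-treated cultures to give percent inhibition.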

[12] = NCI Yeast Anticancer Drug Screen. Data for the mlh1 rad18 strain (AID 175); conditions: S. cerevisiae mlh1 rad18 strain growth inhibition, stronger effect = higher value
Outline: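 Cells of a genetically altered yeast strain, deficient in DNA damage repair, were treated with compound. Their growth was then compared with that of vehicle-treated cultures to give inhibition.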

[13] = NCI Yeast Anticancer Drug Screen. Data for the rad18 strain (AID 177); conditions: S. cerevisiae rad18 mutant growth inhibition, stronger effect = higher value
Outline: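 Compounds are applied to a repair-deficient yeast strain, and growth is compared with that of vehicle-treated cultures to give percent inhibition.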

[14] = NCI Yeast Anticancer Drug Screen. Data for the rad52 strain (AID 147);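 note: 0% = growth of vehicle-treated control cultures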; conditions: S. cerevisiae rad52 mutant growth inhibition, stronger effect = higher value
Outline: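 DNA repair-defective yeast; compound exposure; growth scored against vehicle controls.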

[15] = NCI Yeast Anticancer Drug Screen. Data for the mgt1 strain (AID 153); conditions: S. cerevisiae mgt1 mutant growth inhibition, stronger effect = higher value
Outline: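 Growth inhibition relative to vehicle controls was scored for the mgt1 yeast strain after compound exposure.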

[16] = NCI Yeast Anticancer Drug Screen. Data for the sgs1 strain (AID 173);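 note: 0% = growth of vehicle-only control cultures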; conditions: S. cerevisiae sgs1 mutant, stronger effect = higher value
Outline: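 Compounds applied to genetically altered yeast; growth compared with vehicle-treated cultures to give % inhibition.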

[17] = at 5.0 µM (retest, dose inferred, filed as 0.5)
[18] = at 50.0 µM (retest, dose inferred, filed as 5.0)

Measured: growth inhibition

CC1CC(C)CC(C)C(O)/C(C#N)=C/C=C/CC(C2CCCC2C(=O)O)OC(=O)CC(O)C(C)C1 (centres undefined)
active: [1]; at 1.2 µM 97% | [1]; at 3.7 µM 99% | [1]; at 11.0 µM 99% | [1]; at 33.0 µM 99% | [1]; at 100.0 µM 98% | [2]; at 33.0 µM 93% | [2]; at 100.0 µM 97% | [3]; at 1.2 µM 94% | [3]; at 3.7 µM 97% | [3]; [17] 98% | [3]; at 11.0 µM 97% | [3]; at 33.0 µM 97% | [3]; [18] 98% | [3]; at 50.0 µM 92.6% | [3]; at 100.0 µM 97% | [4]; at 1.2 µM 96% | [4]; at 3.7 µM 98% | [4]; [17] 99% | [4]; at 11.0 µM 98% | [4]; at 33.0 µM 98% | [4]; [18] 99% | [4]; at 50.0 µM 94.5% | [4]; at 100.0 µM 98% | [5]; at 1.2 µM 98% | [5]; at 3.7 µM 98% | [5]; at 11.0 µM 98% | [5]; at 33.0 µM 99% | [5]; at 100.0 µM 98% | [6]; at 50.0 µM 93.7% | [7]; at 1.2 µM 86% | [7]; at 3.7 µM 96% | [7]; at 11.0 µM 97% | [7]; at 33.0 µM 97% | [7]; at 100.0 µM 97% | [8]; at 50.0 µM 92.4% | [9]; at 1.2 µM 93% | [9]; at 3.7 µM 98% | [9]; at 11.0 µM 98% | [9]; at 33.0 µM 98% | [9]; at 50.0 µM 93.3% | [9]; at 100.0 µM 98% | [10]; at 1.2 µM 90% | [10]; at 3.7 µM 100% | [10]; at 11.0 µM 99% | [10]; at 33.0 µM 99% | [10]; at 100.0 µM 98% | [11]; at 1.2 µM 90% | [11]; at 3.7 µM 98% | [11]; at 11.0 µM 98% | [11]; at 33.0 µM 98% | [11]; at 100.0 µM 98% | [12]; [17] 98% | [12]; [18] 98% | [12]; at 50.0 µM 91.6% | [13]; at 1.2 µM 96% | [13]; at 3.7 µM 97% | [13]; at 11.0 µM 98% | [13]; at 33.0 µM 97% | [13]; at 100.0 µM 97%
inactive: [2]; at 1.2 µM -17% | [2]; at 3.7 µM 21% | [2]; at 11.0 µM 68% | [6]; [17] 15% | [6]; [18] 2% | [8]; [17] 8% | [8]; [18] -20% | [9]; [17] 10% | [9]; [18] -7%

COC(=O)C1C2c3ccccc3C(c3ccccc32)C1C(=O)OC (centres undefined)
active: [6]; [18] 70% | [6]; at 50.0 µM 72.5%
inactive: [14]; at 1.2 µM 3% | [14]; at 3.7 µM 10% | [14]; at 11.0 µM 9% | [14]; at 33.0 µM 10% | [14]; at 100.0 µM 10% | [2]; at 1.2 µM 4% | [2]; at 3.7 µM 5% | [2]; at 11.0 µM 4% | [2]; at 33.0 µM 7% | [2]; at 100.0 µM 10% | [15]; at 1.2 µM -2% | [15]; at 3.7 µM -1% | [15]; at 11.0 µM -2% | [15]; at 33.0 µM 2% | [15]; at 100.0 µM 11% | [3]; at 1.2 µM 4% | [3]; at 3.7 µM 1% | [3]; [17] 6% | [3]; at 11.0 µM 3% | [3]; at 33.0 µM 7% | [3]; [18] 47% | [3]; at 50.0 µM 14.8% | [3]; at 100.0 µM 7% | [4]; at 1.2 µM -2% | [4]; at 3.7 µM -3% | [4]; [17] -3% | [4]; at 11.0 µM -1% | [4]; at 33.0 µM 0% | [4]; [18] 15% | [4]; at 50.0 µM 41.5% | [4]; at 100.0 µM 9% | [6]; [17] 5% | [7]; at 1.2 µM 2% | [7]; at 3.7 µM -1% | [7]; at 11.0 µM 0% | [7]; at 33.0 µM 7% | [7]; at 100.0 µM 17% | [8]; [17] -3% | [8]; [18] 28% | [8]; at 50.0 µM 8.85% | [9]; at 1.2 µM -1% | [9]; at 3.7 µM -2% | [9]; [17] 19% | [9]; at 11.0 µM -4% | [9]; at 33.0 µM 1% | [9]; [18] 27% | [9]; at 50.0 µM 14.4% | [9]; at 100.0 µM 2% | [11]; at 1.2 µM -2% | [11]; at 3.7 µM -2% | [11]; at 11.0 µM -3% | [11]; at 33.0 µM 1% | [11]; at 100.0 µM 11% | [16]; at 1.2 µM -6% | [16]; at 3.7 µM -17% | [16]; at 11.0 µM -11% | [16]; at 33.0 µM -4% | [16]; at 100.0 µM 2% | [12]; [17] 17% | [12]; [18] 69% | [12]; at 50.0 µM 17.1% | [13]; at 1.2 µM 0% | [13]; at 3.7 µM 2% | [13]; at 11.0 µM 4% | [13]; at 33.0 µM 7% | [13]; at 100.0 µM 8%

Cc1cccc(NC(=O)CBr)c1
inactive: [1]; at 1.2 µM 1% | [1]; at 3.7 µM 24% | [2]; at 1.2 µM -10% | [2]; at 3.7 µM -3% | [2]; at 11.0 µM 26% | [15]; at 1.2 µM -2% | [15]; at 3.7 µM 22% | [3]; at 1.2 µM 6% | [3]; [17] 21% | [4]; at 1.2 µM 7% | [4]; at 3.7 µM 44% | [4]; [17] 1% | [5]; at 1.2 µM -27% | [5]; at 3.7 µM 57% | [6]; [17] 49% | [7]; at 1.2 µM 2% | [7]; at 3.7 µM 22% | [8]; [17] 34% | [9]; at 1.2 µM 13% | [9]; at 3.7 µM 58% | [9]; [17] 63% | [10]; at 1.2 µM 1% | [10]; at 3.7 µM 33% | [11]; at 1.2 µM -2% | [11]; at 3.7 µM 46% | [16]; at 1.2 µM 9% | [16]; at 3.7 µM 55% | [12]; [17] 45% | [13]; at 1.2 µM 5% | [13]; at 3.7 µM 39%
active: [1]; at 11.0 µM 98% | [1]; at 33.0 µM 99% | [1]; at 100.0 µM 98% | [2]; at 33.0 µM 96% | [2]; at 100.0 µM 99% | [15]; at 11.0 µM 99% | [15]; at 33.0 µM 99% | [15]; at 100.0 µM 99% | [3]; at 3.7 µM 73% | [3]; at 11.0 µM 97% | [3]; at 33.0 µM 99% | [3]; [18] 99% | [3]; at 50.0 µM 99.2% | [3]; at 100.0 µM 99% | [4]; at 11.0 µM 98% | [4]; at 33.0 µM 99% | [4]; [18] 99% | [4]; at 50.0 µM 99.7% | [4]; at 100.0 µM 99% | [5]; at 11.0 µM 99% | [5]; at 33.0 µM 99% | [5]; at 100.0 µM 99% | [6]; [18] 99% | [6]; at 50.0 µM 99.2% | [7]; at 11.0 µM 96% | [7]; at 33.0 µM 98% | [7]; at 100.0 µM 98% | [8]; [18] 99% | [8]; at 50.0 µM 99.1% | [9]; at 11.0 µM 97% | [9]; at 33.0 µM 98% | [9]; [18] 98% | [9]; at 50.0 µM 99.6% | [9]; at 100.0 µM 99% | [10]; at 11.0 µM 98% | [10]; at 33.0 µM 99% | [10]; at 100.0 µM 99% | [11]; at 11.0 µM 99% | [11]; at 33.0 µM 99% | [11]; at 100.0 µM 99% | [16]; at 11.0 µM 99% | [16]; at 33.0 µM 99% | [16]; at 100.0 µM 99% | [12]; [18] 99% | [12]; at 50.0 µM 99.3% | [13]; at 11.0 µM 97% | [13]; at 33.0 µM 99% | [13]; at 100.0 µM 99%
